Screening results as filed in PubChem.
A selection: hits, their analogues and other compounds. The true share with any hit is near 12%.
HP1b chromo inh: blocks HP1-beta chromodomain binding to methylated histone tails. AlphaScreen HP1-beta / biotin-H3K9me3 peptide binding. Potency, µM (titrated, usually from 114 µM), for inactives: at the top dose activity change, negative = inhibition, most hits filed as inhibitors. hit rate 0.56% among 390,000. AID 540317; also: potency is read from the fitted curve at half-maximal effect; nearly all actives have a fitted effect of over 70% in size
Target sequence (P83916 whole entry, looked up): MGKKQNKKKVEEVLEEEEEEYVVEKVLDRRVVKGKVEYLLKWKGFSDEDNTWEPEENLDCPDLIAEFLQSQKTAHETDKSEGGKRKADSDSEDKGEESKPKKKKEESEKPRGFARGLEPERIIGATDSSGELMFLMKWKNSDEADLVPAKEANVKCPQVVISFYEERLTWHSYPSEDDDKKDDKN
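Compound inhibition of the preformed complex between 50 nM HP1-beta and 50 nM biotinylated H3K9me3 peptide was read by AlphaScreen. Buffer was PBS pH 7.4 with 0.01% Tween-20. Incubations ran 30 min at room temperature, with 10 ug/mL donor/acceptor beads.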
G9a inh: blocks human histone lysine methyltransferase G9a; Potency, µM (top dose mostly 102 µM), for inactives: top-dose activity, negative = inhibition, hits mostly inhibitors; G9a H3K9 monomethylation, AlphaScreen, 2 h; Q96KQ7; hit rate 8.8% among 350,000; also: potency is read from the fitted curve at half-maximal effect; % is scaled to controls: 0 for no effect and ±100 for the full control effect; nearly all actives have a fitted effect of over 75% in size
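G9a (20 nM) was preincubated 15 min with compound, then reacted 2 h at room temperature with 500 nM biotin-H3K9 peptide and 20 µM SAM. Monomethyl-H3K9 detected by AlphaScreen using anti-H3K9me1 antibody.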
JMJD2A Tudor inh: blocks the human JMJD2A Tudor domain; Potency, µM (series often up to 114 µM), for the others: top-dose activity change, negative = inhibition, usual class: inhibitors; AlphaScreen JMJD2A-Tudor / H3K4me3 peptide binding; hit rate 4.4% among 390,000; also: potency is read from the fitted curve at half-maximal effect; % is scaled to controls: 0 for no effect and ±100 for the full control effect; nearly all actives have a fitted effect of over 50% in size
PLK1 PBD block: PLK1 (human) polo-box domain binding inhibition | P53350 | hit rate 2.8% among 360,000 | Plk1 PBD binding of FITC phosphopeptide, fluorescence polarization | Potency, µM, for the others: max response, negative = inhibition, most hits filed as inhibitors; also: potency is read from the fitted curve at half-maximal effect; series mostly up to about 57 µM; % is scaled to controls: 0 for no effect and ±100 for the full control effect; nearly all actives have a fitted effect of over 65% in size
Target sequence (P53350 whole entry, looked up, the tested form may be a part): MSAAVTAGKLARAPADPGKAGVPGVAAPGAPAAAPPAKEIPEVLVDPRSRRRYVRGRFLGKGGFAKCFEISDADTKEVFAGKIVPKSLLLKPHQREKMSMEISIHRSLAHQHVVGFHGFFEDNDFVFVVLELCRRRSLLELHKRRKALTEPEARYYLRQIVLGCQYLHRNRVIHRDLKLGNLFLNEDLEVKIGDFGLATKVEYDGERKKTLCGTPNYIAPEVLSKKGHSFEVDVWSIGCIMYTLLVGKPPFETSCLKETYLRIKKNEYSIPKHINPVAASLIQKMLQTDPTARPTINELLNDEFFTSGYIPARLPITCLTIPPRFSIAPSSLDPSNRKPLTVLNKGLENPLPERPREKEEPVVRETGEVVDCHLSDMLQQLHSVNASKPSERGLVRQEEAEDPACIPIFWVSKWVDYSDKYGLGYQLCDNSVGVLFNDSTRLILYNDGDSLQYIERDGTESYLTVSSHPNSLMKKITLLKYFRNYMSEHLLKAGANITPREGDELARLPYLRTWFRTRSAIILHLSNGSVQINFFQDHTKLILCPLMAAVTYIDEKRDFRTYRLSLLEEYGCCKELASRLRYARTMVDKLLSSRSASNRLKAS
BAZ2B inh: inhibitors of human BAZ2B bromodomain. Potency, µM (top dose mostly 114 µM), for the others: top-dose activity change, negative = inhibition, usual class: inhibitors. AID 504333. AlphaScreen BAZ2B-H3K14Ac peptide displacement. hit rate 4.4% among 360,000. Q9UIF8; also: potency is read from the fitted curve at half-maximal effect; % is scaled to controls: 0 for no effect and ±100 for the full control effect; nearly all actives have a fitted effect of over 60% in size
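Compounds, titrated to a top concentration of 110 uM, were incubated 30 min at room temperature with preformed BAZ2B/acetyl-K14 H3 peptide complex (50 nM each). Proximity signal was measured by AlphaScreen after 20 min with beads.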
PI5P4K alpha inh: PI5P4K alpha (human) kinase inhibition. P48426. PI5P4Kalpha enzyme, ADP-Glo luminescence, 60 min; active compounds read low. max response, %. hit rate 1.2% among 330,000; active = max response of -50% or lower; inconclusive = between -30% and -50%; inactive = -30% or higher; also: value at the top dose of about 77 µM; % is scaled to controls: 0 for no effect and ±100 for the full control effect
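ADP-Glo luminescence end-point after a 60 min room-temperature kinase reaction. PI5P4Kalpha and substrate in HEPES pH 7.4 buffer with EGTA, 0.1% CHAPS and 5% DMSO; ATP at 5 microM final.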
* hit, by the source's call; ? = inconclusive; . = not tested or not shown; ! = a repeat was not active; [ ] = remark or other dose. Unless noted, calls follow the shape of the dose curve; as a rule, active = well fitted curve in the direction sought with a large enough effect; inconclusive = small, poorly fitted or top-dose-only effect, or another doubt; inactive = no such curve, though single readings can be large; an effect the other way counts as inactive or inconclusive.

SMILES | HP1b chromo inh | G9a inh | JMJD2A Tudor inh | PLK1 PBD block | BAZ2B inh | PI5P4K alpha inh
COc1cc(/C=C2\SC(=S)N(C(C(=O)O)c3ccccc3)C2=O)cc(OC)c1OC (centres undefined) | -16.0% | ? | -31.0% | ? | ? | -0.1
COc1ccc(C2c3[nH]c4ccccc4c3CCN2Cc2ccoc2)c(F)c1 (centres undefined) | -11.9% | 44.7µM* | ? | 1.6% | ? | 8.0
Cc1ccc2c(c1)NC(=O)C(CC(=O)NCCCN1CCCC1=O)O2 (centres undefined) | 15.2% | ? | ? | 29.9µM* | ? | 5.2
C1CCC(C(C[C@@H]2CCCCN2)C2CCCCC2)CC1 | . | 5.8%[21.5 µM] | . | . | . | .
COc1ccc(C(=O)Nc2sc3c(c2C#N)CCN(C(C)=O)C3)cc1 | 31.5% | 50.1µM* | -6.9% | -3.3% | . | 0.4
CCCN(C(=O)c1nn(-c2ccc(C)cc2)c(=O)c2c1c1ccccc1n2C)c1ccccc1C | ? | -24.9%[59 µM] | -12.3% | . | . | .
Nc1ccc2cccc(O)c2c1 | ? | . | 28.2µM* | ? | . | -79.5*
CC(C)NCC(O)c1ccc(O)c(O)c1 (centres undefined) | 11.1% | 14.1µM*! | -7.2% | 3.6% | -26.9% | -4.4
O=C(Nc1cccc2cccnc12)c1ccc(Br)cc1Br | 77.7% | 9.7% | 0.7% | -2.8% | 2.8% | 7.3
O=C(/C=C/c1cc[n+](CC(=O)c2ccc3cccc4c3c2CC4)cc1)c1ccc2cccc3c2c1CC3 | 7.9% | 39.8µM* | -18.4%[11.4 µM] | 18.9µM* | ? | -69.0*
CCOc1ccccc1CNC(=O)CCn1ccc2cc(S(=O)(=O)N3CCC(C)CC3)ccc21 | 46.8% | -7.1%[59 µM] | -7.9% | . | -9.4% | .
O=C(c1ccc(S(=O)(=O)N2CCCCCC2)cc1)N1CCN(c2ccccc2F)CC1 | 17.7% | . | -3.7% | -4.4% | . | 18.1
Cc1cccc(NS(=O)(=O)c2ccc3[nH]c(=O)cc(C(=O)OC(C)C(=O)Nc4ccc([N+](=O)[O-])cc4)c3c2)c1 (centres undefined) | 2.5% | 44.7µM* | ? | -1.1% | -36.3% | -7.9
COc1ccc(NC(=S)N2CCN(Cc3cccc(F)c3)CC2)c(OC)c1 | 7.9% | . | -8.1%[57.1 µM] | -6.3% | ? | 8.3
O=C(CSc1ccc2nnc(CCNC(=O)c3ccccc3)n2n1)NCc1ccc(F)cc1 | 31.2% | 31.6% | -7.6% | 2.0% | 1.9% | 0.7
CN(C)C(=O)c1ccc(-c2ccc3ncnc(N(C)C)c3c2)cc1 | . | -4.7%[0.501 µM] | . | . | . | .
O=S(=O)(c1ccc(-c2ccccn2)s1)N1CCC2(CC1)OCCO2 | 51.7% | . | -6.0% | -13.4% | -0.1% | -0.5
Cc1c(C(=O)N2CCN(CCc3ccccn3)CC2)oc2ccc(Cl)cc12 | 14.1% | 11.8%[59 µM] | -12.4% | -11.9% | -14.0% | 5.6
O=C(NC(=S)NNS(=O)(=O)c1ccc(Cl)cc1)c1cccnc1 | 21.6% | 50.1µM* | -14.3% | -18.9% | 1.8% | -2.4
COc1ccccc1-c1c(C)nn2c(N3CCN(c4ccccc4OC)CC3)cc(C)nc12 | 10.3% | ? | ? | 21.2µM* | -4.9% | -4.1
CCN(CC)C(=O)Cn1c(=O)cc(C)c2c(C)nn(-c3cccc(Cl)c3C)c21 | -16.9% | -3.2%[59 µM] | -28.7% | . | -8.6% | .
O=C1NC(=O)/C(=C/c2ccc(-c3ccc(F)cc3O)o2)S1 | . | 21.2µM* | . | . | . | .
CC1(C)CC(=O)C2=C(C1)N=C1c3ccccc3C(=O)C1C2c1ccc(Cl)cc1 (centres undefined) | ? | 10µM* | ? | -9.8% | 12.6µM* | -10.7
COc1ccc(Cn2c(C(=O)O)c(CNCCc3ccco3)c3ccc(C)cc32)cc1 | 21.7% | ? | -24.8% | . | ? | .
c1ccc(-c2ncc3ccccn23)cc1 | -4.4% | 79.4µM* | -28.5% | -7.6% | -36.7% | -1.7
SMILES | HP1b chromo inh | G9a inh | JMJD2A Tudor inh | PLK1 PBD block | BAZ2B inh | PI5P4K alpha inh
CC(CN(C)C)CN1c2ccccc2Sc2ccc(C(F)(F)F)cc21 (centres undefined) | . | -46.3%[12.7 µM] | . | . | . | .
OC(COCc1ccc2c(c1)OCO2)CN1CCCCC1 (centres undefined) | 46.8% | -23.9% | -5.4% | 0.7% | -26.5% | 3.0
CCOC(=O)c1c(S(=O)(=O)N2CCCC(C(=O)N3CCN(c4ccc(F)cc4)CC3)C2)c(C)n(C)c1C (centres undefined) | -0.2% | -0.5%[59 µM] | -27.3% | . | -18.1% | .
CCOc1ccc(NC(=O)CN(C)C(=O)CN2C(=O)NC3(CCCC3)C2=O)cc1OCC | -11.1% | 56.2µM* | -13.8% | 0.3% | -6.5% | 3.1
C=CC[C@H]1CC(Cc2ccccc2)=C[C@H](CC=C)N1 | ? | 44.7µM* | ? | 23.8µM* | -5.1% | -20.3
COc1cc(NC(=O)NCCN2CCN(c3ccc(Cl)cc3)CC2)ccc1C | -18.6% | ? | -33.0% | -3.2% | ? | 19.7
CCCCSCCCNC(=O)CN1C(=O)COc2ccc(S(=O)(=O)N3CCC(C)CC3)cc21 | 18.9% | ? | -20.5% | . | -6.7% | .
CC(C)(C)N=C1C([N+](=O)[O-])=CC=C2C1=NC1(CCCCC1)N2O | 25.1µM* | 3.55µM* | 6.31µM* | -10.0% | 5.62µM* | -0.9
O=C(CCN1CCCCCC1)Nc1ccc2c(c1)OCCO2 | ? | ? | 5.01µM* | -12.0% | 56.2µM* | 6.1
COc1ccc(Cc2nnc(SC(C)C(=O)Nc3ccc(C(N)=O)cc3)o2)cc1 (centres undefined) | 30.8% | ? | 0.7% | -5.1% | -3.7% | 6.5
C=CCN(c1ccccc1)S(=O)(=O)c1cccc(C(=O)NC2CCN(Cc3ccccc3)CC2)c1 | 8.9% | 50.1µM* | -29.7% | 1.4% | -2.8% | -5.1
N#CC1=C(c2ccc(-c3ccccc3)cc2)COC1=O | -22.1% | 11.2µM* | -15.0%[11.4 µM] | ? | -25.8% | ?
NC(=O)C1CCN(Cc2nc3ccccc3c(=O)[nH]2)CC1 | 6.3% | ? | 3.16µM* | 0.5% | -35.2% | 7.2
CCc1ccccc1NC(=O)CC(NCc1ccccc1)C(=O)O (centres undefined) | 20.7% | 28.2µM* | ? | -10.7% | -17.0%[57.1 µM] | 2.2
COc1ccc(NC(=O)c2ccc(NC(=O)CN3CCN(c4ccccc4OC)CC3)cc2)cc1 | . | . | . | -5.8% | . | 3.2
CCn1c(P(C)(=O)O)nc2cc(NC(=O)c3ccccc3Cl)ccc21 | 15.2% | 14.7% | ? | -5.8% | -0.9% | 0.2
Cc1cc(/C=N/n2cnnc2)c(C)n1-c1ccc(OCc2ccc(Cl)cc2)cc1 | ? | 39.8µM* | 44.7µM* | 1.7% | 79.4µM* | 0.0
CCOC(=O)c1ccc(/C=C2/C=C(c3ccccc3)N(c3ccc(Cl)c(C(=O)O)c3)C2=O)cc1 | -21.2% | 11.2µM* | ? | 18.4% | 50.1µM* | ?
CCOC(=O)c1ccc(-c2ccc3ncnc(NCc4cccs4)c3c2)o1 | . | . | -15.6% | . | . | .
